Test results reported in ChEMBL document CHEMBL1961873, “Compounds: GSK PKIS; Assays: Nanosyn kinase panel” (2012).

Assays:
[1] = biological target: Mast/stem cell growth factor receptor Kit (Homo sapiens) (UniProt P10721); details: at 1 µM
[2] = system: Mast/stem cell growth factor receptor Kit (Homo sapiens), P10721 [D816V]; details: at 0.1 µM
[3] = system: Mast/stem cell growth factor receptor Kit (Homo sapiens), P10721 [D816V]; details: at 1 µM
[4] = system: Mast/stem cell growth factor receptor Kit (Homo sapiens), P10721 [T670I]; details: at 0.1 µM
Chain of Mast/stem cell growth factor receptor Kit (Homo sapiens), P10721 [T670I] (P10721 whole entry T670I): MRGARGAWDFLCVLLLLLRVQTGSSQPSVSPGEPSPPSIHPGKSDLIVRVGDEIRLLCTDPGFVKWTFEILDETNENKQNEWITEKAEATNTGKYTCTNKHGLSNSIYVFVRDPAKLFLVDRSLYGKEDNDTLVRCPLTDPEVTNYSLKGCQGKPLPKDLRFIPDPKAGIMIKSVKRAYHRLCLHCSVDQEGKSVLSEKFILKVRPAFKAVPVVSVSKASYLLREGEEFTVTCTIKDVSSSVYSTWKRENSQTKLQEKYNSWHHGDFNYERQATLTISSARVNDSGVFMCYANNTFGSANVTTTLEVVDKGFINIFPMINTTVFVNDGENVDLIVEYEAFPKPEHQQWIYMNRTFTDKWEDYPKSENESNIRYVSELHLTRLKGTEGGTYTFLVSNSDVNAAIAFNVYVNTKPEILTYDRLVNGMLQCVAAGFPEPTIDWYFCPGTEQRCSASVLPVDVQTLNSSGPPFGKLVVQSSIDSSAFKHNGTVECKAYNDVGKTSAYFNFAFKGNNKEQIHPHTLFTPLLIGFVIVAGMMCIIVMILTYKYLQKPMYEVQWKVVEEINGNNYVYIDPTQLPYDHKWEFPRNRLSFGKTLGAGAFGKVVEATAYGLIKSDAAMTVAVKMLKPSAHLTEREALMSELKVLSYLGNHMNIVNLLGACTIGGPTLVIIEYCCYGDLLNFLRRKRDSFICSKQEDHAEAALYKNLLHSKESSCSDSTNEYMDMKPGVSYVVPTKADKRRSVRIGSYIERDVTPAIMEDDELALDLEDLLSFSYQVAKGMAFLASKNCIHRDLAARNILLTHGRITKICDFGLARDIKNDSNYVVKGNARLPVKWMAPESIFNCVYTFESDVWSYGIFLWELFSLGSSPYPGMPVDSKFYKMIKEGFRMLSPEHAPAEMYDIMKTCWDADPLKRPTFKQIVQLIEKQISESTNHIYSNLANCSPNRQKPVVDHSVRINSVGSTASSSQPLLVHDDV

[5] = system: Mast/stem cell growth factor receptor Kit (Homo sapiens), P10721 [T670I]; details: at 1 µM
[6] = system: Mast/stem cell growth factor receptor Kit (Homo sapiens), P10721 [V560G]; details: at 0.1 µM
Chain of Mast/stem cell growth factor receptor Kit (Homo sapiens), P10721 [V560G] (P10721 whole entry V560G): as the sequence (P10721 whole entry T670I) above, with V560G, I670T counted along it

[7] = system: Mast/stem cell growth factor receptor Kit (Homo sapiens), P10721 [V560G]; details: at 1 µM
[8] = biological target: Tyrosine-protein kinase Lck (Homo sapiens) (UniProt P06239); details: at 0.1 µM
Chain of Tyrosine-protein kinase Lck (Homo sapiens) (P06239 2-509 limits assumed): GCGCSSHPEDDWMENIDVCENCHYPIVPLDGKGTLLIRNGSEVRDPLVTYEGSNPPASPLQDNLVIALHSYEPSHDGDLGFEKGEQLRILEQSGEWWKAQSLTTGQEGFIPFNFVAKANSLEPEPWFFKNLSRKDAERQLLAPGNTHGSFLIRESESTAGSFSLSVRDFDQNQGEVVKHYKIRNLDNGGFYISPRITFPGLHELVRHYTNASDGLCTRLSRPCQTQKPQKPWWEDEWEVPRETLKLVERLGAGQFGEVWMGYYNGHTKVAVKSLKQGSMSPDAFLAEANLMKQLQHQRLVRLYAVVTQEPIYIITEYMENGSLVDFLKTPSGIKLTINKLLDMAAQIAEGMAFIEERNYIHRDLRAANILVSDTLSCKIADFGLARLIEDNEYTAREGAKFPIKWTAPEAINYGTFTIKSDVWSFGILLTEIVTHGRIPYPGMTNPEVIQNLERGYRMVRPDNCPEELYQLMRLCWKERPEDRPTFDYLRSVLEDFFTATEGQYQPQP

[9] = biological target: Tyrosine-protein kinase Lck (Homo sapiens) (UniProt P06239); details: at 1 µM
[10] = biological target: Leukocyte tyrosine kinase receptor (Homo sapiens) (UniProt P29376); details: at 0.1 µM
Chain of Leukocyte tyrosine kinase receptor (Homo sapiens) (P29376 whole entry): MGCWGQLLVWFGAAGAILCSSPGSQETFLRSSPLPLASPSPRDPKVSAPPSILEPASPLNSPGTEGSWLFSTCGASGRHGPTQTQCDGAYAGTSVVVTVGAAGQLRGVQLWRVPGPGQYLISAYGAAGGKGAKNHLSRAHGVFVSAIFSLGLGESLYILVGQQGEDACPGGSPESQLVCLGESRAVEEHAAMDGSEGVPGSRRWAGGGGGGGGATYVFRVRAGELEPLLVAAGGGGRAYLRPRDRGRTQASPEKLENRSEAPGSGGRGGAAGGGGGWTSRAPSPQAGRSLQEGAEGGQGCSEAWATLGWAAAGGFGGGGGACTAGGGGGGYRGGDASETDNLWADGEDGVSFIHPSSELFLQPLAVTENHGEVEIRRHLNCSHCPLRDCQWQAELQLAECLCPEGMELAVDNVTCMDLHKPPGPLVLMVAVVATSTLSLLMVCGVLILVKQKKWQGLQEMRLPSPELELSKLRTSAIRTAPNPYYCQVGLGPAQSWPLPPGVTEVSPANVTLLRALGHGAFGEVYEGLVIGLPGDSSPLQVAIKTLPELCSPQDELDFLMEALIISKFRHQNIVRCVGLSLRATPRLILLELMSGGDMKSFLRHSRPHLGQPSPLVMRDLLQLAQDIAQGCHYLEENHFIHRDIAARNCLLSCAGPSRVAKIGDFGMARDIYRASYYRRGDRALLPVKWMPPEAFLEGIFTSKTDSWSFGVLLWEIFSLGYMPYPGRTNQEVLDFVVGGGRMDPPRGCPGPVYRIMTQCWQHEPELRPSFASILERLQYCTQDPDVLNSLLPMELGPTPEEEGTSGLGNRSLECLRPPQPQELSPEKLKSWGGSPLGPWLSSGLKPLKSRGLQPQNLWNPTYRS

[11] = biological target: Leukocyte tyrosine kinase receptor (Homo sapiens) (UniProt P29376); details: at 1 µM
[12] = biological target: Tyrosine-protein kinase Lyn (Homo sapiens) (UniProt P07948); details: at 0.1 µM
Chain of Tyrosine-protein kinase Lyn (Homo sapiens) (P07948 2-512 limits assumed): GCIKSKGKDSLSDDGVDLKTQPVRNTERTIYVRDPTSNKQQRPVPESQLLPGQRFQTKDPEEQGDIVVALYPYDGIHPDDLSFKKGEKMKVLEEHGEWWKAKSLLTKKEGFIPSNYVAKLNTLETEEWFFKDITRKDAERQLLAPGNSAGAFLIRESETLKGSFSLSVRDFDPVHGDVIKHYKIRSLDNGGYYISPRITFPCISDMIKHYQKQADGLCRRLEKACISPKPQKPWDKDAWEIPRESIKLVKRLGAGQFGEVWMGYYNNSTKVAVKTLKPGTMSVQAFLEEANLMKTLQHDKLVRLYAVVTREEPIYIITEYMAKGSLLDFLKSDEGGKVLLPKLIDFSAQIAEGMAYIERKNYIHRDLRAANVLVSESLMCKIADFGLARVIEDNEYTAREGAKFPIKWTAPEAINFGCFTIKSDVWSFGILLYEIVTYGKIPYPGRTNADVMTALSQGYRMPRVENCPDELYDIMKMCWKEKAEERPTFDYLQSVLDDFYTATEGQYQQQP

[13] = biological target: Tyrosine-protein kinase Lyn (Homo sapiens) (UniProt P07948); details: at 1 µM
[14] = biological target: Tyrosine-protein kinase Lyn (Homo sapiens) (UniProt P07948); details: at 0.1 µM; remark: listed apart in the source
[15] = biological target: Tyrosine-protein kinase Lyn (Homo sapiens) (UniProt P07948); details: at 1 µM; remark: listed apart in the source
[16] = biological target: T1, Tyrosine-protein kinase Mer (Homo sapiens) (UniProt Q12866); details: at 0.1 µM
T1 sequence (whole entry): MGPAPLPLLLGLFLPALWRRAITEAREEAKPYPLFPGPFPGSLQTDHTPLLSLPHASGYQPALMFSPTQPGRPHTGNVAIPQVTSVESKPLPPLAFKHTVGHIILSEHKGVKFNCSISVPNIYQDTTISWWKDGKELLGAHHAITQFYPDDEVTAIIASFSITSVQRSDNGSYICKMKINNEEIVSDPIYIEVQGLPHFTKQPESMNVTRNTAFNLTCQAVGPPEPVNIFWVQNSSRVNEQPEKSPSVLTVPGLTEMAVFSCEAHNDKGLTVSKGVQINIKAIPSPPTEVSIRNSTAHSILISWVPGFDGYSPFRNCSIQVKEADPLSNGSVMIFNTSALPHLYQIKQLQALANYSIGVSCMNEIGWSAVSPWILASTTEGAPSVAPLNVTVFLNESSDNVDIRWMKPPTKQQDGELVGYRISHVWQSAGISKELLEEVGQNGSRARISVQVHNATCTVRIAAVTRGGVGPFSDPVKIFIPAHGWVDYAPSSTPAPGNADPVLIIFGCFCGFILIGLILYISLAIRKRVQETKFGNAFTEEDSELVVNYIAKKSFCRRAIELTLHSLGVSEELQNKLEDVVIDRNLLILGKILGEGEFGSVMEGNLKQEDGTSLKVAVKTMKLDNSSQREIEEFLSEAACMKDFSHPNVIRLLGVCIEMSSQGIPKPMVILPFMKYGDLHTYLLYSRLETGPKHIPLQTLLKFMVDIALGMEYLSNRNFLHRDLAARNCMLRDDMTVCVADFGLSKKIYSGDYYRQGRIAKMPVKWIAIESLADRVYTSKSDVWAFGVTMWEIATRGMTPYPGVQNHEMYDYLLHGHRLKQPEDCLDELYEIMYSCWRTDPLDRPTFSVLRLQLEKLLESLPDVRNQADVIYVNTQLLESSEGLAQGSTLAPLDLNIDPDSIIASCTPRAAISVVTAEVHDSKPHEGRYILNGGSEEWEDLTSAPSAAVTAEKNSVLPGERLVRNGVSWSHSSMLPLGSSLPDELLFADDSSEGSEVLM

[17] = biological target: T1, Tyrosine-protein kinase Mer (Homo sapiens); details: at 1 µM
[18] = biological target: Hepatocyte growth factor receptor (Homo sapiens) (UniProt P08581); details: at 0.1 µM
Chain of Hepatocyte growth factor receptor (Homo sapiens) (P08581 whole entry): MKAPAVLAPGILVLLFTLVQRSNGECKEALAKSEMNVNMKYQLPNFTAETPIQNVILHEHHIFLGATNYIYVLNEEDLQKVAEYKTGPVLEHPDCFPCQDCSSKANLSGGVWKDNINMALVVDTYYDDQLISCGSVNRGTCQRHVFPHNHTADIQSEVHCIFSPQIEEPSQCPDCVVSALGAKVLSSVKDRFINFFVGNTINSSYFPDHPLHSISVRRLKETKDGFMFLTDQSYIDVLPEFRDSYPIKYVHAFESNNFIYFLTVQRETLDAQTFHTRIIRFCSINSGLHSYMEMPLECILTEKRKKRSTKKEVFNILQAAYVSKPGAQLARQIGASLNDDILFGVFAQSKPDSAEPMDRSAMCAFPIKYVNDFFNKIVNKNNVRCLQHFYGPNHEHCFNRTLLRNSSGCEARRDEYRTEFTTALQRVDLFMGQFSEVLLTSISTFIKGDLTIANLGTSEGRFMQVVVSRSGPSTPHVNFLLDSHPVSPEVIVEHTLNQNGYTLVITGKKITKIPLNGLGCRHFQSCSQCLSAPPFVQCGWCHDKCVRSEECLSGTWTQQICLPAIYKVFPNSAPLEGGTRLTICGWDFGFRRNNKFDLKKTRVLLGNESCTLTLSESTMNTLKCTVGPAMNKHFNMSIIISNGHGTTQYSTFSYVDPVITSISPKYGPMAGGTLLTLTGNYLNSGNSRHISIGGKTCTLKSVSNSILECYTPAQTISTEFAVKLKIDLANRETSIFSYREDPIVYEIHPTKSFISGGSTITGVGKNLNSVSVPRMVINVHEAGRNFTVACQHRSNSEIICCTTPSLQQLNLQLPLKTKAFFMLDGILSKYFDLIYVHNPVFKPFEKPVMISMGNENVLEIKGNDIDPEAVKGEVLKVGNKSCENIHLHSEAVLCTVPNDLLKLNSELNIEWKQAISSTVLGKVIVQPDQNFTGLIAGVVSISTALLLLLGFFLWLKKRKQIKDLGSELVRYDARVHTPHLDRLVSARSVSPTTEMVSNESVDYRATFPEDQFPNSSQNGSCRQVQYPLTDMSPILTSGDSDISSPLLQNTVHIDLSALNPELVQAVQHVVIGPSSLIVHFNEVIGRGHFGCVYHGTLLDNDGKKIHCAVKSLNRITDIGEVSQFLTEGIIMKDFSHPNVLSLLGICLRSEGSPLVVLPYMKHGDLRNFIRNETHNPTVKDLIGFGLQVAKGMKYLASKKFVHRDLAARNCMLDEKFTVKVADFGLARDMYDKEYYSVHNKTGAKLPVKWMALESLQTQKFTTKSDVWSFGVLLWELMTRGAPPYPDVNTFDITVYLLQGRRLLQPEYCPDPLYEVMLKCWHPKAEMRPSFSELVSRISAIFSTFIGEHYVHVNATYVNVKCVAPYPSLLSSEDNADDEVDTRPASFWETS

[19] = biological target: Hepatocyte growth factor receptor (Homo sapiens) (UniProt P08581); details: at 1 µM
[20] = biological target: T2, Muscle, skeletal receptor tyrosine-protein kinase (Homo sapiens) (UniProt O15146); details: at 0.1 µM;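 further: values are mean inhibition of MuSK from the GSK PKIS kinase screening panel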
T2 sequence (whole entry): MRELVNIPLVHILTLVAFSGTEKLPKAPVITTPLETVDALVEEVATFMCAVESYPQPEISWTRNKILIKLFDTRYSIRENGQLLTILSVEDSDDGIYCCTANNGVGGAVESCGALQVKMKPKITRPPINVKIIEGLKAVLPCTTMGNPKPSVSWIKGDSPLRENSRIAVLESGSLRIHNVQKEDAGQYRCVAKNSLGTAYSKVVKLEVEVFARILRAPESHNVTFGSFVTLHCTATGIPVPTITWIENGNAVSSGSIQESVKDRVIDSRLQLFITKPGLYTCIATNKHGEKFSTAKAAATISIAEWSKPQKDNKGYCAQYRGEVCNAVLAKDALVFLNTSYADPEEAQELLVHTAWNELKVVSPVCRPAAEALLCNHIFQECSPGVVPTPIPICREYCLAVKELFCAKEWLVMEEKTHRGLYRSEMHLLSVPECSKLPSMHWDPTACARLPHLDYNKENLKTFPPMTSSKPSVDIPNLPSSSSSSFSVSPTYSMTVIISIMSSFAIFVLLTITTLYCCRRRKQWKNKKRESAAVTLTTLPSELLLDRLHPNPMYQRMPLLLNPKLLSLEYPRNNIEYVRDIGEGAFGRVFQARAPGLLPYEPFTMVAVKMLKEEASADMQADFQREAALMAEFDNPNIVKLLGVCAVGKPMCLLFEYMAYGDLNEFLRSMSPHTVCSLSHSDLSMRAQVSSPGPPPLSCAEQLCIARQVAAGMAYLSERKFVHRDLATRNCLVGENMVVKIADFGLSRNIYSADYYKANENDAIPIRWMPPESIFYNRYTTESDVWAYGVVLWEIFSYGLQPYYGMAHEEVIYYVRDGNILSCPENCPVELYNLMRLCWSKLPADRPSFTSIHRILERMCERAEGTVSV

Chain of Mast/stem cell growth factor receptor Kit (Homo sapiens), P10721 [D816V] (P10721 whole entry D816V): as the sequence (P10721 whole entry T670I) above, with I670T, D816V counted along it
Chain of Mast/stem cell growth factor receptor Kit (Homo sapiens) (P10721 whole entry): as the sequence (P10721 whole entry T670I) above, with I670T counted along it

Row | SMILES | inhibition [1] [%] | inhibition [2] [%] | inhibition [3] [%] | inhibition [4] [%] | inhibition [5] [%] | inhibition [6] [%] | inhibition [7] [%] | inhibition [8] [%] | inhibition [9] [%] | inhibition [10] [%] | inhibition [11] [%] | inhibition [12] [%] | inhibition [13] [%] | inhibition [14] [%] | inhibition [15] [%] | inhibition [16] [%] | inhibition [17] [%] | inhibition [18] [%] | inhibition [19] [%] | inhibition [20] [%]
1 | C#Cc1cccc(Nc2ncnc3ccc(OCCCCNCCS(C)(=O)=O)cc23)c1 | 7.12 | 5.01 | 8.8 | 1.97 | 9.5 | -0.82 | 4.36 | 0.24 | 13.5 | 5.05 | 28.5 | 7.93 | 26.9 | 5.05 | 21.8 | 2 | 5.14 | 3.29 | 8.4 | 1.86
2 | Fc1ccc(-c2ncn(C3CCNCC3)c2-c2ccnc(Oc3ccc(Oc4ccccc4)cc3)n2)cc1 | 6.51 | 2.38 | 2.59 | 1.59 | 1.82 | -2.65 | -3.42 | 4.01 | 4.76 | 3.78 | 4.33 | 3.46 | 5.25 | 1.56 | 2.92 | 1.43 | 10.6 | 9.38 | 0.02 | 2.43
3 | Fc1ccc(-c2ncn(C3CCNCC3)c2-c2ccnc(Oc3ccc(F)c(F)c3)n2)cc1 | 5.24 | 5.58 | 2.5 | 1.57 | 1.83 | -1.36 | 0.87 | -1.59 | -1.94 | 2.84 | 2.29 | 3.84 | 3.75 | 2.34 | 2.48 | 1.13 | 1.39 | 7.87 | 4.17 | 2.92
4 | FC(F)(F)c1cccc(Nc2nccc(-c3cnn4nc(-c5ccccc5)ccc34)n2)c1 | 37.3 | 1.06 | 0.54 | 1.8 | 5.77 | -2.09 | 1.67 | 1.68 | 2.24 | 0.59 | 0.52 | 0.75 | 3.22 | 0.52 | 2.95 | -0.58 | 0.62 | -0.38 | 0.28 | 1.03
5 | CCc1nccc2c1nc(-c1nonc1N)n2CC | 0.89 | 0.61 | -2.34 | -0.13 | -2.18 | 3.98 | 0.88 | 0.67 | 6.3 | 6.17 | 6.1 | 3.82 | 6.26 | 1.19 | 2.71 | -0.98 | 0.92 | 2.04 | 2.39 | 1.31
6 | COc1ccc(-c2ccc3c(NC(=O)C4CC4)n[nH]c3n2)cc1 | 6.98 | 3.21 | 2.92 | 0.56 | 3.21 | 4.61 | 2.87 | -0.02 | 3.64 | 1.94 | 1.49 | 1.25 | 5.43 | 0.89 | 5.03 | 0.16 | 3.67 | 1.87 | 7.43 | 0.33
